According to PubChem BioAssay (Tox21):
Active and inactive are the calls of the source. Calls come from the whole dose curve; as a rule, active = well fitted curve in the direction sought with a large enough effect in the repeat runs; inconclusive = weak or mixed curves; inactive = flat fitted curve, though single readings scatter.

assay: qHTS assay to test for compound auto fluorescence at 460 nm (blue) in HepG2 cell free culture (AID 720685); conditions: Cell-free culture medium, blue autofluorescence 405/460 nm; series mostly up to 91.3 µM; fluorescence, % of fluorescent control: at the top concentration
Method in brief: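 Compound (23 nL) or DMSO pinned into cell-free MEM with 10% FBS; blue fluorescence read at 405/460 nm excitation/emission, expressed as auto-fluorescence equivalency to triamterene.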
% is set by controls: 0 for no effect and ±100 for the full control effect.

Structure (SMILES)	outcome	fluorescence, % of fluorescent control
CC(C)C[C@H]1C(=O)N2CCC[C@H]2[C@]2(O)O[C@](NC(=O)[C@@H]3C=C4c5cccc6[nH]c(Br)c(c56)C[C@H]4N(C)C3)(C(C)C)C(=O)N12	inactive	
Cc1[nH]c(C)c(Cl)c(=O)c1Cl		-0.0187% [at 46 µM] (inactive)
CC(C)Nc1ccc(NC(C)C)c2c1C(=O)c1ccccc1C2=O		-0.238% [at 46 µM] (inactive)
Cc1cccc(Nc2ccccc2)c1		-0.135% (inactive)
O=C1CCCCCCCCCCCC(=O)OCCO1		0.026% (inactive)
COc1cc(Cl)ccc1Oc1ccc(Cl)cc1Cl		-0.128% (inactive)
Cc1cccc(C)c1OCC(=O)N[C@@H](Cc1ccccc1)[C@@H](O)C[C@H](Cc1ccccc1)NC(=O)[C@H](C(C)C)N1CCCNC1=O		-0.0219% [at 46 µM] (inactive)
CCCCCCCCCCCCCCOS(=O)(=O)O		0.127% (inactive)
CCN(CC)CCOC(=O)C(c1ccccc1)C1CCCCC1 (centres undefined)		0.0609% [at 46 µM] (inactive)
Cc1c(N)cccc1[N+](=O)[O-]		-0.0428% [at 95.7 µM] (inactive)
CC(C)O.CC(C)O.CCOC(=O)/C=C(\C)O.CCOC(=O)/C=C(\C)O.[Ti]		-0.0685% (inactive)
C#Cc1cccc(Nc2ncnc3cc(OCCOC)c(OCCOC)cc23)c1		-0.0456% [at 46 µM] (inactive)
COc1cc(Cl)c(OC)cc1N		0.1% (inactive)
COc1cccc(N(C)C(=S)Oc2ccc3c(c2)CCCC3)n1		0.0175% [at 46 µM] (inactive)
CC1CCC(=O)C1=O (centres undefined)		0.0415% [at 95.7 µM] (inactive)
CC[N+](C)(CC)CCOC(=O)C(O)(c1ccccc1)C1CCCCC1 (centres undefined)		-0.0148% [at 46 µM] (inactive)
CCCCCCCC/C=C\CCCCCCCC(=O)OCC		0.0008% (inactive)

Structure (SMILES)	outcome	fluorescence, % of fluorescent control
O=C(O)CC(=O)C(=O)O		0.103% (inactive)
CCc1cc(C2=C(C(=O)O)N(c3ccccc3C(F)(F)F)S(=O)(=O)c3ccccc32)cc2c1OCO2		-0.119% (inactive)
CCCCNc1ccc(C(=O)OCCOCCOCCOCCOCCOCCOCCOCCOCCOC)cc1		-0.106% [at 18.6 µM] (inactive)
CCC(C)c1cc(C(C)(C)C)c(O)c(C(C)(C)C)c1 (centres undefined)		-0.0354% (inactive)
CNCCCCOc1ccccc1Cc1ccccc1		-0.0326% [at 46 µM] (inactive)
CCOC(=O)COC(=O)c1cc(Oc2ccc(C(F)(F)F)cc2Cl)ccc1[N+](=O)[O-]		0.215% (inactive)
Nc1ncn([C@H]2C[C@H](O)[C@@H](CO)O2)c(=O)n1		0.0312% [at 46 µM] (inactive)
NC(N)=NCCC[C@H](N)C(=O)O		0.0529% [at 46 µM] (inactive)
C=CC(=O)OCCOCCOC(=O)C=C		-0.121% (inactive)
CN(C)c1ccc(/C=C/c2ccc([N+](=O)[O-])cc2)cc1		-0.0827% [at 3.72 µM] (inactive)
CCCCCCCCCCO[C@@H]1O[C@H](CO)[C@@H](O)[C@H](O)[C@H]1O		-0.0091% (inactive)
CCCNCC(O)COc1ccccc1C(=O)CCc1ccccc1 (centres undefined)		-0.0065% [at 46 µM] (inactive)
O=C(Nc1ccccc1)c1ccccc1O		0.059% (inactive)
CN1CCC(=C2c3ccccc3Sc3ccccc32)CC1		0.044% [at 46 µM] (inactive)
C=CCOc1ccccc1OCC(O)CNC(C)C (centres undefined)		-0.0059% [at 18.6 µM] (inactive)
O=C(O)c1nc(Cl)c(Cl)c(Cl)c1Cl		-0.0985% (inactive)
CCO[C@H](Cc1ccc(OCCc2ccc(OS(C)(=O)=O)cc2)cc1)C(=O)O		-0.145% [at 46 µM] (inactive)
